Measured values from PubChem BioAssay.
For some of these results: Potency and affinity values are given separately. Calls of active or inactive are those of the source.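 The calls were made as follows, unless noted: active = signal rise over 3 SD above mean of control wells given weak agonist, in both repeats and first screen; inactive = the rest.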

Legend:
[1] = test system: TRPC4 beta (transient receptor potential cation channel C4), mouse; assay: TRPC4 cation channel opening, retest – cell-based, Fluo4 calcium, HEK293 TRPC4beta/mu-opioid, duplicates, 10 µM, confirmation (AID 2426;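 active = fluorescence ratio normalized to control raised more than 50% in primary screen plus both repeat runs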); conditions: Fluo4 calcium fluorescence, at 10 µM; hits give high values
[2] = test system: transient receptor potential cation channel C4 beta (TRPC4), mouse; assay: TRPC4 cation channel opening, second retest – cell-based, second round, Fluo4, HEK293 TRPC4beta/mu-opioid, 1 µM, confirmation (AID 2461;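 active = primary screen active and over 50% activation in each of two duplicate runs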); conditions: Fluo4 calcium fluorescence, at 1 µM; hits give high values
[3] = test system: TRPC4 (transient receptor potential cation channel C4 beta), mouse; assay: potentiation of DAMGO EC20 TRPC4 response – cell-based, second round, Fluo-4, HEK293 TRPC4beta/mu-opioid, 1 µM, confirmation (AID 2554;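 active = primary screen hit whose fluorescence ratio, in both repeats, exceeds the weak agonist control mean by 3 SD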); conditions: DAMGO EC20, Fluo-4 calcium flux, at 1 µM; hits give high values
[4] = test system: TRPC4 beta (transient receptor potential cation channel C4), mouse; assay: potentiation of DAMGO EC20 TRPC4 response – cell-based, Fluo-4, HEK293 TRPC4beta/mu-opioid, confirmation (AID 2555;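 active = primary screen hit whose calcium fluorescence ratio, in both repeats, exceeds the weak agonist control mean by 3 SD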); conditions: DAMGO EC20, Fluo-4 calcium flux, at 10 µM; hits give high values
[5] = target: Short transient receptor potential channel 4 (Mus musculus) (UniProt Q9QUQ5); assay: blockers of DAMGO-evoked TRPC4 calcium flux – cell-based, Fluo4, HEK293 TRPC4beta/mu-opioid, confirmation (AID 2636;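 active = calcium signal cut by more than 3 SD below the full-agonist control yet still positive, in both repeats and the earlier primary screen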); conditions: at 10 µM; hits give high values
Chain of Short transient receptor potential channel 4 (Mus musculus) (Q9QUQ5 whole entry, looked up): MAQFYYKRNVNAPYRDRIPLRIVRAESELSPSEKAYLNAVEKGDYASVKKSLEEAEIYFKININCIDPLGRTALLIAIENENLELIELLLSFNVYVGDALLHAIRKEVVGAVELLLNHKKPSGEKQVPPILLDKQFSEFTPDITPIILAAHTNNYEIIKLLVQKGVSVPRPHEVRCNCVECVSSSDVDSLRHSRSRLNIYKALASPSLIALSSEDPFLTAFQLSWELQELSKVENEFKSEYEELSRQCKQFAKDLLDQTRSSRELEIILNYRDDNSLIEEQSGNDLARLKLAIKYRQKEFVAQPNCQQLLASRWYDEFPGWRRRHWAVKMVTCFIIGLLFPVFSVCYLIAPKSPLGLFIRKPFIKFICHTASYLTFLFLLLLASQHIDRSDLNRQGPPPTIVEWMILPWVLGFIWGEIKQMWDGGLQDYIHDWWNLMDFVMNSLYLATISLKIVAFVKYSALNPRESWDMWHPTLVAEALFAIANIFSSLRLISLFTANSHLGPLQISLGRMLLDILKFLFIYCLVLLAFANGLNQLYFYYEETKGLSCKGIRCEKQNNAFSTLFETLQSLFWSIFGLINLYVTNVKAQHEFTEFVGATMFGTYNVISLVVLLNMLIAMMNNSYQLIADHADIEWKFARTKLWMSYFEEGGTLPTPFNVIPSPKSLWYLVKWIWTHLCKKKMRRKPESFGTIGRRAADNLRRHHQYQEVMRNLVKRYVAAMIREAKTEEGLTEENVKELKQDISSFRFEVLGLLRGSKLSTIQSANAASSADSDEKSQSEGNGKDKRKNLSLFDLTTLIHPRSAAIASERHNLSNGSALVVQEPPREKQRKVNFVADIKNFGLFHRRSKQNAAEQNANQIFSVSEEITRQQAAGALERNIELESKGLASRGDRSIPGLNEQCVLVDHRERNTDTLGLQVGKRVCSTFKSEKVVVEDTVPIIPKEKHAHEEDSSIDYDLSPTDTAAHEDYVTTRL

[6] = target: Short transient receptor potential channel 4 (Mus musculus) (UniProt Q9QUQ5); assay: blockers of DAMGO-evoked TRPC4 calcium flux – cell-based, second round, Fluo4, HEK293 TRPC4beta/mu-opioid, 1 µM, confirmation (AID 2637;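 active = calcium signal ratio cut to more than 3 SD under the fully stimulated control mean yet still positive, in both repeats and the primary screen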); conditions: at 1 µM; hits give high values
[7] = target: Short transient receptor potential channel 4 (Mus musculus) (UniProt Q9QUQ5); assay: calcium entry via TRPC4 opening agents – cell-based, HEK293 TRPC4/mu-opioid, Fluo-4 calcium, dose response (AID 434937;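 active = primary screen activator hit with a dose response curve and TRPC4 channel activation at any tested dose; inactive = no activation, no dose response, or not a primary hit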)
[8] = target: Short transient receptor potential channel 4 (Mus musculus) (UniProt Q9QUQ5); assay: potentiation of DAMGO-evoked TRPC4 calcium signal – cell-based, HEK293 TRPC4/mu-opioid, Fluo-4 calcium, EC20 DAMGO, dose response (AID 434941;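 active = earlier screen potentiator hit that boosts the TRPC4 ion channel at some dose, with a dose response; inactive = no potentiation, no dose response, or not a prior hit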;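 also: calcium entry triggered by an EC20 dose of DAMGO at the co-expressed mu-opioid receptor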)
[9] = target: Short transient receptor potential channel 4 (Mus musculus) (UniProt Q9QUQ5); assay: block of DAMGO-driven TRPC4 calcium entry – cell-based, HEK293 TRPC4/mu-opioid, Fluo-4 calcium, dose response (AID 434942;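 active = primary screen inhibitor hit that blocks the TRPC4 channel at some tested dose, yielding a dose curve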)
[10] = target: Short transient receptor potential channel 6 (Mus musculus) (UniProt Q61143); assay: TRPC6 blockade by TRPC4 inhibitor hits – cell-based, HEK293, membrane potential dye, duplicate, selectivity assay for TRPC4 inhibitor project, confirmation (AID 434948;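 active = active in primary screen and both duplicates, each dropping signal beyond three positive-control SD with fluorescence still positive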); conditions: HEK293 TRPC6, membrane potential dye fluorescence, at 10 µM, stimulated with maximal-effect acetylcholine; hits give high values
Chain of Short transient receptor potential channel 6 (Mus musculus) (Q61143 whole entry, looked up): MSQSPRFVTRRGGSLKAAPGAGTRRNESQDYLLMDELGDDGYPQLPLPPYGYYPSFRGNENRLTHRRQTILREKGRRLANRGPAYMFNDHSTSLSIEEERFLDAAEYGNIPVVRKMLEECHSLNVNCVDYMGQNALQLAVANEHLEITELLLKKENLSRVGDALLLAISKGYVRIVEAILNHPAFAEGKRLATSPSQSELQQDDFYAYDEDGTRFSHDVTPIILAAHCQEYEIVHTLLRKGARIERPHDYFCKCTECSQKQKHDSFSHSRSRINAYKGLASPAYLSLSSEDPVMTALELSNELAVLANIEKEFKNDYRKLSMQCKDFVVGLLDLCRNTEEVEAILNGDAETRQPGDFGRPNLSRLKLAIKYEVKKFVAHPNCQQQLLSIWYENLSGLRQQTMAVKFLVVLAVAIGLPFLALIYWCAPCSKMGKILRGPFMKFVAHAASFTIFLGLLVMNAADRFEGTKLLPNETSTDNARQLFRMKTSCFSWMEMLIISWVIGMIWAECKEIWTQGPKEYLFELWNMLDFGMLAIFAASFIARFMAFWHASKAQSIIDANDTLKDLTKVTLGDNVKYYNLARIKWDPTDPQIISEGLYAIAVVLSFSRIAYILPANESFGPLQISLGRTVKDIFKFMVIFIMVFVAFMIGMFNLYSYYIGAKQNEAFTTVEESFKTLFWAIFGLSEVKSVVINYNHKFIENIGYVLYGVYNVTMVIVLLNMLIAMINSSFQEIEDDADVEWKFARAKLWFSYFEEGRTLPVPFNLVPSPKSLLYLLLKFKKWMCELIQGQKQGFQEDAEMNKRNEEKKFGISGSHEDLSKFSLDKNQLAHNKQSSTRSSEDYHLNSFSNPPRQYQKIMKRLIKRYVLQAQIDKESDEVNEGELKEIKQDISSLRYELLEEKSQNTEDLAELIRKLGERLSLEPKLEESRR

[11] = target: Short transient receptor potential channel 6 (Mus musculus) (UniProt Q61143); assay: TRPC6 opening by TRPC4 activator hits – cell-based, HEK293, membrane potential dye, duplicate, selectivity assay for TRPC4 activator project, confirmation (AID 434950;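 active = membrane potential signal rise above negative control mean plus 3 SD in both duplicates, also active in the earlier TRPC4 screen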); conditions: HEK293 TRPC6, membrane potential fluorescence, at 10 µM; activation: hits give high values; outcome: activation
[12] = target: Short transient receptor potential channel 6 (Mus musculus) (UniProt Q61143); assay: positive modulators of mouse TRPC6 channel – HEK293 cells, membrane potential dye, duplicate, selectivity assay for TRPC4 potentiator project, confirmation (AID 434952;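 active = compound raising the membrane signal above positive-control mean plus 3 SD in both repeats, and a primary screen hit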); conditions: HEK293 TRPC6, membrane potential dye fluorescence, at 10 µM, maximal acetylcholine added after compound; hits give high values
[13] = target: Short transient receptor potential channel 4 (Mus musculus) (UniProt Q9QUQ5); assay: calcium flux activators in TRPC4/5HT1a cells, counter-screen for TRPC4 activator project, cell-based, second counter screen, HEK293 TRPC4/5HT1a, Fluo-4 (AID 434977;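 active = calcium signal rise above buffer-control mean plus 5 SD in both duplicates, and also a hit in the primary screen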); conditions: Fluo-4 calcium flux, at 10 µM; hits give high values
[14] = serotonin-gated TRPC4 signal block – cell-based, second counter screen, HEK293 TRPC4/5HT1a, Fluo-4, counter-screen for TRPC4 inhibitor project, confirmation (AID 434978;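 active = primary screen active whose calcium signal fell more than 3 SD beyond the full-serotonin control mean in both duplicate plates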;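 also: serotonin given first at submaximal then at maximal dose after compound preincubation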); conditions: Fluo-4 calcium flux, at 10 µM, serotonin added to trigger calcium flux; hits give high values
[15] = test system: TRPC4 (mouse), co-expressed with 5HT1a in HEK293; assay: enhancement of serotonin-evoked TRPC4 response – cell-based, second counter screen, HEK293 TRPC4/5HT1a, Fluo-4, counter-screen for TRPC4 potentiator project, confirmation (AID 434979); conditions: Fluo-4 calcium flux, at 10 µM, serotonin added at its EC20 dose; hits give high values
[16] = nonspecific calcium rise without TRPC4 – cell-based, HEK293 mu-opioid receptor line, counter-screen for TRPC4 activator project, confirmation (AID 449723;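 active = hit in primary screen, with calcium signal over 5 SD above buffer well mean in both duplicates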;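 also: counter screen cells carry the mu-opioid receptor alone and lack TRPC4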); conditions: HEK293 mu-opioid cells, Fluo-4 calcium fluorescence, at 10 µM; hits give high values
[17] = nonspecific potentiation of DAMGO calcium response – cell-based, HEK293 mu-opioid receptor line, counter-screen for TRPC4 allosteric potentiator project, confirmation (AID 449724;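 active = calcium signal rise more than 3 SD above the low-dose agonist control mean, in both duplicate plates and the primary screen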); conditions: HEK293 mu-opioid receptor cells, Fluo-4 calcium flux, at 10 µM, compound added before EC20 DAMGO stimulus; hits give high values

Structure (SMILES)	outcome [1]	outcome [2]	potentiation [3]	outcome [4]	outcome [5]	outcome [6]	outcome [7]	outcome [8]	outcome [9]	outcome [10]	outcome [11]	outcome [12]	outcome [13]	outcome [14]	potentiation [15]	outcome [16]	outcome [17]	outcome [3]	outcome [15]
CCN1CCN(c2c(Cl)cccc2NC(=O)c2cccs2)CC1	inactive	inactive	14% (active)	inactive	inactive	inactive	inactive	inactive	inactive	inactive	inactive	inactive	inactive	inactive	20.9% (active)	inactive	inactive		
Oc1cccc(C(=S)N2CCN(Cc3ccccc3)CC2)c1	inactive	inactive		inactive	inactive	inactive	inactive	inactive	inactive	inactive	inactive	inactive	inactive	inactive		inactive	inactive	inactive	inactive
O=C(C1CCCN(Cc2cccc(Cl)c2)C1)N1CCCCC1 (stereo unspecified)	inactive	inactive		inactive	inactive	inactive	inactive	inactive	inactive	inactive	inactive	inactive	inactive	inactive		inactive	inactive	inactive	inactive
COC(=O)[C@@]12CCCCN1[C@H](c1ccc(-c3ccc(C(C)=O)cc3)cc1)[C@@H]1C(=O)N(C)C(=O)[C@@H]12	inactive	inactive		inactive	inactive	inactive	inactive	inactive	inactive	inactive	inactive	inactive	inactive	inactive		inactive	inactive	inactive	inactive
COc1cc(NC(=O)C(C)Oc2ccccc2)cc(OC)c1 (stereo unspecified)	inactive	inactive		inactive	inactive	inactive	inactive	inactive	inactive	inactive	inactive	inactive	inactive	inactive		inactive	inactive	inactive	inactive
Cc1ccc(CC(=O)NCC(c2ccco2)N(C)C)cc1C (stereo unspecified)	inactive	inactive		inactive	inactive	inactive	inactive	inactive	inactive	inactive	inactive	inactive	inactive	inactive		inactive	inactive	inactive	inactive
O=C(CN1CCCC1)N1c2ccccc2Sc2ccc(C(F)(F)F)cc21	inactive	inactive		inactive	inactive	inactive	inactive	inactive	inactive	inactive	inactive	inactive	inactive	inactive		inactive	inactive	inactive	inactive
CCOC(=O)C1=NNC(C(=O)c2ccc(Cl)cc2)C1c1ccc(OC)cc1 (stereo unspecified)	inactive	inactive		inactive	inactive	inactive	inactive	inactive	inactive	inactive	inactive	inactive	inactive	inactive	8.48% (active)	inactive	inactive	inactive	
